Results filed as inconclusive are left out. Entries that show only a call come without a potency. Calls of active or inactive are those of the source. Calls come from the whole dose curve; as a rule, active = well fitted inhibition curve with a large enough effect; inconclusive = small, poorly fitted or top-dose-only effect; inactive = flat fitted curve, though single readings scatter.
The compounds below were run against Aldehyde dehydrogenase, mitochondrial (Homo sapiens) (UniProt P05091) (assay: qHTS for Inhibitors of the Aldehyde Dehydrogenase Family (ALDH2) Primary screen (AID 2061308; note: nearly all actives have a fitted effect of over 55% in size)). Settings: ALDH2 enzyme inhibition qHTS, 1536-well; series mostly up to 56 µM.

Structure (SMILES) | Potency
CCCn1c(C)nc2c(NC(C)CCCN(CC)CC)nc(C)nc21 (stereo not given) | inactive
C[C@@]12CC[C@@H]3[C@@](CC[C@H]4[C@@]3(C)CCC[C@@]4(C)C(=O)O)(CC1=O)C2 | inactive
N[C@H](C(=O)Nc1ccc(Cl)cc1C(=O)c1ccc[nH]1)c1ccccc1 | inactive
CN1CCN(c2cc(-c3cc(O)c4ncccc4c3)ccn2)CC1 | inactive
COC(=O)C1=CO[C@@H](O[C@@H]2O[C@H](CO)[C@@H](O)[C@H](O)[C@H]2O)[C@H]2[C@@H]1[C@H](O)[C@H](O)[C@]2(C)O | inactive
CC(Cc1cnccn1)Nc1cnc2c(O)ccc(C(=O)O)c2c1 (stereo not given) | inactive
COc1ccc(CCC(=O)c2c(O)cc(O)cc2O[C@@H]2O[C@H](CO)[C@@H](O)[C@H](O)[C@H]2O)cc1 | inactive
C=C1C(=O)OC2/C=C(\C)CC/C=C(\C(=O)O)CC/C=C(\C)CCC12 (stereo not given) | inactive
Brc1sc2c(c1-c1nc3ccccc3s1)CCNC2 | inactive
c1nc(NCCC2CCCO2)c2cc(-c3ccc4c(c3)OCO4)ccc2n1 (stereo not given) | inactive
CC(=O)N1CCN(S(=O)(=O)c2ccc3c(c2)CC(=O)N3)CC1 | inactive
O=C(O)CCc1cc(F)c(S(=O)(=O)N2CCN(S(=O)(=O)c3ccc4c(c3)OCCO4)CC2)cc1F | inactive
O=C(O)c1ccc2c(c1)C(=O)N([C@H](Cc1c[nH]c3ccccc13)C(=O)O)C2=O | inactive
COc1ccc(C(=O)Nc2nc(-c3ccccc3)cs2)c(NS(=O)(=O)c2ccc(C)cc2)c1 | inactive
O=C1CCCC2=C1C(c1[nH]ncc1Cl)N=C(Nc1ccccn1)N2 (stereo not given) | inactive
Oc1cc(-c2ccc(N3CCCCC3)nc2)cc2cccnc12 | inactive
CC(C)(C)c1ccc(-n2cnc3cc(C(=O)N4CCCCC4)ccc32)cc1 | inactive
CCOc1ccc(CCNC(=O)c2ccc3[nH]ccc3c2)cc1OCC | inactive
Clc1ccc(CSc2nc3ncc(Br)cc3[nH]2)cc1Cl | inactive
O=C([C@H](Cc1ccc(O[S+](=O)([O-])c2cccc3cnccc23)cc1)N[S+](=O)([O-])c1cccnc1)N1CCN(c2ccccc2)CC1 | inactive

Structure (SMILES) | Potency
CN(Cc1ccccc1)C(=O)C1CCN(Cc2cccc3ccccc23)CC1 | inactive
Cc1csc(CNc2ncnc3ccc(-c4ccc5c(c4)OCO5)cc23)c1 | inactive
Cc1cc(-c2ccccc2)nc2c(C(=O)Nc3ccc(Cl)c(Cl)c3)cnn12 | inactive
Brc1ccc(-c2csc(N3CCCCC3)n2)cc1 | inactive
CC(C)(C)OC(=O)NCC(=O)NNC(=O)C(C(=O)OCc1ccccc1)c1ccccc1 (stereo not given) | inactive
Cn1c2cc(C=O)sc2c2cnn(Cc3ccccc3F)c(=O)c21 | inactive
NC(=O)C1CCN(c2nc(-c3ccc(N)cc3)cs2)CC1 | inactive
C=C1C(=O)O[C@@H]2C[C@]3(C)[C@@H](CCC(C)O)[C@@H]3C[C@H]12 (stereo not given in full) | inactive
N[C@@H](Cc1ccc(OS(=O)(=O)c2ccccn2)cc1)C(=O)N1CCN(c2ccccc2)CC1 | inactive
Cc1cc(NS(=O)(=O)c2ccc(NC(=O)Cc3ccc4ccccc4c3)cc2)no1 | inactive
CCOC(=O)C1CCN(C(=O)C(C)(C)NC(=O)Nc2cccc(OC)c2)CC1 | inactive
CN(C)c1ccc(C2N=C(Nc3nc4ccccc4o3)NC3=C2C(=O)CCC3)cc1 (stereo not given) | inactive
COc1ccccc1C(=O)OCC#CCSc1nnc(-c2cccc3ccccc23)o1 | inactive
CC(C)(C)c1ccc(-c2nc(SCCCOc3ccccc3)n3[nH]c(=O)cc3n2)cc1 | inactive
N#Cc1c(-c2ccc(OCCOCCOCCNC(=O)CCCC[C@@H]3SC[C@@H]4NC(=O)N[C@@H]43)cc2)no[n+]1[O-] | inactive
Cc1nc(CCN(C)c2ncnc3ccc(-c4ccc5c(c4)OCO5)cc23)cs1 | inactive
COc1cccc(-c2ccc3ncnc(NCc4ccc5c(c4)OCO5)c3c2)c1 | inactive
O=C(NCCc1nc2ccccc2n1CCOc1cccc([N+](=O)[O-])c1)C1CCCCC1 | inactive
O=S(=O)(Nc1cnc2ccccc2c1)c1ccc(NCc2ccc(Br)cc2O)cc1 | inactive
Cc1ccnc(NC(=S)N2CC3CN(c4cccc(C(F)(F)F)c4)CC3C2)c1 (stereo not given) | inactive

Source: PubChem BioAssay (NCATS)
